Data on 22 compounds can be found in PubChem BioAssay (NCATS).

Inconclusive results are not listed. Unmarked numbers belong to inactive results. The source made the active and inactive calls. Calls come from the whole dose curve; as a rule, active = well fitted cell-killing curve with a large enough effect; inconclusive = small, poorly fitted or top-dose-only effect, or effect the other way; inactive = no such curve, though single readings can be large or run the other way.

The nature of assay [1]: Viability qHTS for spleen associated tyrosine kinase inhibitor (SYKi) naive MV4-11 cells (AID 1963823). Note: nearly all actives have a fitted effect of over 40% in size. As to conditions: MV4-11 AML viability, CellTiter-Glo luminescence, 72 h; series mostly up to 45 µM. An outline of the steps:
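Cells: MV4-11, SYK inhibitor naive, 500 per well. Treatment: library compounds, 72 hr, 37 C, 5% CO2. Read-out: CellTiter-Glo luminescence after 10 min RT.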
A general note: In qHTS, concentration-response curves come from the screen itself.

Assay [2] in a line: Viability qHTS for spleen associated tyrosine kinase inhibitor (SYKi) drug resistant MV4-11 cells (AID 1963824). Note: nearly all actives have a fitted effect of over 35% in size. As to conditions: SYKi-resistant MV4-11 viability, CellTiter-Glo, 72 h; series mostly up to 45 µM. In short, it runs like this: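 SYK-inhibitor-resistant MV4-11 AML cells were seeded at 500 per well onto compound and cultured 72 hours (37 °C, 5% CO2). CellTiter-Glo was then added, and after 10 min at room temperature, luminescence gave viability.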
Potency is the fitted concentration of half-maximal effect.

As for `CCNC(=O)Nc1ccc(-c2nc3c(c(N4CCOC[C@H]4C)n2)CCN(C2COC2)C3)cc1`, the Potency in assay [1] is 461 nM (active); in assay [2], 820 nM (active).

With `CC1=C2C(=O)C=C(CO)[C@@H]2[C@H]2OC(=O)[C@H](C)[C@@H]2[C@@H](O)C1`, the Potency result in assay [1] and in assay [2] was “inactive” throughout.

Regarding `CC(=O)O[C@H]1CC(C)(C)CC2[C@@]13[C@H](O)C[C@]1(C)[C@@]2(CCC2[C@@]4(C)CC[C@H](O[C@@H]5OC[C@H](O[C@@H]6O[C@H](CO)[C@@H](O)[C@H](O)[C@H]6O[C@@H]6OC[C@@H](O)[C@H](O)[C@H]6O)[C@H](O)[C@H]5O[C@@H]5O[C@H](CO)[C@@H](O)[C@H](O)[C@H]5O)C(C)(C)C4CC[C@]21C)O[C@@H]3O` (some centres undefined), the results for the Potency in assay [1] and in assay [2] were 873 nM (active) and 778 nM (active), respectively.

As for `O=C(/C=C\c1ccc(O)cc1)N[C@@H](Cc1ccc(O)cc1)C(=O)O`, the Potency entry in assay [1] and in assay [2] was “inactive” throughout.

On to `CC1OC(O[C@@H]2[C@@H](O)[C@H](OC(=O)[C@]34CCC(C)(C)C[C@H]3C3=CCC5[C@@]6(C)CC[C@H](O[C@@H]7O[C@H](C(=O)O)[C@@H](O)[C@H](O[C@@H]8OC[C@@H](O)[C@H](O)[C@H]8O)[C@H]7O[C@@H]7O[C@H](CO)[C@H](O)[C@H](O)[C@H]7O)[C@@](C)(C=O)C6CC[C@@]5(C)[C@]3(C)C[C@H]4O)O[C@H](C)[C@@H]2OC2OC(C)C(OC3OCC(O)C(O)C3O)C(O)C2O)C(O)C(O)C1O` (some centres undefined), for which the viability (% of control) in assay [1] is 94.8% [at 9.25 µM]. The viability, % of control in assay [2] is 106% [at 9.25 µM].

With `C#Cc1cccc(Nc2nc3cc(C(=O)O)ccc3c3cncnc23)c1`, the Potency in assay [1] was 5170 nM (active); in assay [2] it was 2910 nM (active).

Consider `C[C@@H]1CC[C@]2(C(=O)O)CC[C@]3(C)C(=CCC4[C@]5(C)C(CC[C@]43C)C(C)(C)[C@@H](O)[C@H](O)[C@@H]5O)C2[C@]1(C)O` (some centres undefined), for which the Potency entry in assay [1] and in assay [2] was “inactive” each time.

Consider `COc1ccc(N(C(=O)Nc2c(C)cccc2C)c2cc(Nc3ccc(N4CCN(C)CC4)cc3)ncn2)c(OC)c1`, for which the Potency was 2310 nM (active) in assay [1] and 3660 nM (active) in assay [2].

Take `COc1ccc(OC(=O)N(CC(=O)O)Cc2ccc(OCCc3nc(-c4ccccc4)oc3C)cc2)cc1`: the Potency result in assay [1] and in assay [2] was “inactive” throughout.

Take `CC1=CC(=O)CC(C)(C)C1(O)CCC(C)O` (centres undefined): the Potency result in assay [1] and in assay [2] was “inactive” in each case.

Consider `CCCC(=O)C1CCN(c2ncnc3c2CN(C(=O)c2ccc(-c4ccccc4)cc2)CC3)CC1`, for which the Potency in assay [1] was 16400 nM (active); in assay [2] it was 20600 nM (active).

Turning to `CNc1nc(-c2ccc3c(N)n[nH]c3c2)cc(N2CC(C(=O)NC3CCCCC3)CCC2C)n1` (centres undefined), the Potency in assay [1] is 2310 nM (active); in assay [2], 4610 nM (active).

Regarding `CC1[C@@H](O)[C@@H](O)C2[C@]3(C)C(C[C@H]4OC(=O)[C@H](O)[C@]1(O)[C@@]24C)C(C)(O)C[C@H](O)[C@H]3O` (some centres undefined), the Potency entry in assay [1] and in assay [2] was “inactive” each time.

For `C=C(C)C(=O)O[C@H]1[C@H]2C(=C)C(=O)O[C@@H]2C[C@@H](C)[C@@H]2O[C@@H]2C(=O)[C@](C)(O)[C@@H]1OC(=O)C(=C)C`, the Potency in assay [1] and in assay [2] was 1000 nM (active) throughout.

With `O=C1c2c(O[C@@H]3O[C@H](CO)[C@@H](O)[C@H](O)[C@H]3O)cc(O)cc2OC1(O)Cc1ccc(O)cc1` (some centres undefined), the Potency is 2000 nM (active) in assay [1] and 3170 nM (active) in assay [2].

With `CC(C)=CCC/C(C)=C/Cc1ccc(O)c(C2OC(=O)c3cc(C(=O)O)cc(O)c32)c1O` (centres undefined), the Potency result in assay [1] and in assay [2] was “inactive” throughout.

With `C[C@@H]1O[C@@H](O[C@H]2[C@H](OC(=O)C34CCC(C)(C)CC3C3=CCC5C6(C)CC(O)C(O[C@@H]7O[C@H](CO)[C@@H](O)[C@H](O)[C@H]7O)C(C)(C(=O)O)C6CCC5(C)C3(CO)CC4)O[C@H](C)[C@H](O)[C@@H]2O)[C@H](O)[C@H](O)[C@H]1O[C@@H]1OC[C@@H](O)[C@H](O)[C@H]1O` (some centres undefined), in assay [1], the viability (% of control) was 87% [at 9.25 µM]. The viability, % of control in assay [2] was 109% [at 9.25 µM].

With `OC[C@H]1O[C@@H](OCc2ccccc2)[C@H](O[C@@H]2OC[C@@H](O)[C@H](O)[C@H]2O)[C@@H](O)[C@@H]1O`, the Potency result in assay [1] and in assay [2] was “inactive” each time.

In the case of `O=C(/C=C/c1ccccc1)O[C@@H]1[C@@H](CO)O[C@@](CO)(O[C@H]2O[C@H](CO)[C@@H](O)[C@H](O)[C@H]2O)[C@H]1O`, the Potency entry in assay [1] and in assay [2] was “inactive” in each case.

For `NCC(=O)O`, the Potency result in assay [1] and in assay [2] was “inactive” each time.

Consider `CC1(C(=O)O)CCCC2(C)C1CCC13CC(CCC21)C1(CO)OC31` (centres undefined), for which the Potency result in assay [1] and in assay [2] was “inactive” throughout.

As to `Cc1cccc(N(C)C(=S)Oc2ccc3c(c2)C2CCC3C2)c1` (centres undefined), the Potency result in assay [1] and in assay [2] was “inactive” throughout.
